Data published in PubChem BioAssay (NCI).
About 83,000 compounds went through this panel and 20% of them were active in at least one assay; those are over-represented in the sample as a whole.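 Assay: single dose, 48 h. Readout: percent growth (0 = no net growth; negative = cell death). Active: <10.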 Active and inactive are the calls of the source.

The compounds below were run on MDA-MB-468 breast (assay: NCI-60 one-dose screen, 48 h (100 = growth as untreated, 0 = no growth, -100 = all killed)). Details: 10 µM unless noted.
With COc1cc(-n2nc(C(=O)Nc3ccc(C(=O)O)cc3)nc2-c2ccccc2)cc(OC)c1OC the growth was 0.458% (active). In the case of Cc1cc2nc3c4cc(N)ccc4n(CCN(C)C)c3nc2cc1C, the growth is reported as -5.6% (active). In the case of COc1ccc(N)cc1C(=O)Nc1cccc(-c2cc(=O)c3c(OC)c(OC)c(OC)cc3o2)c1, the growth is reported as 55.9% (inactive). In the case of CN1CCN(c2nc(-c3csc(-c4ccccc4)n3)cc3ccccc23)CC1, the growth is reported as -71.9% (active). CCOC(=O)c1c(C)c2c(n1C)CSc1cc(S(=O)(=O)c3ccccc3)c(=O)[nH]c1-2 was tested, and the growth was 2.42% [100 µM] (active). With CN(C)c1ccc(/C=N/NC(=O)c2cccc3ccccc23)c(Cl)c1 the growth was -7.38% (active). In the case of O=c1cc(C2NCCc3c2[nH]c2ccccc32)c2c(ccc3ccccc32)o1 (stereo not given), the growth is reported as 89.9% (inactive). Cc1[nH]c(C(=O)Nc2ccccc2OCc2cccc(C(=O)NC3CCCNC3)c2)c(Cl)c1Cl (stereo not given) was tested, and the growth was -80.6% (active). For CCOC(=O)Nc1cccc(-n2cnc3cc(-c4ccc(O)cc4)ccc32)c1, the growth was 20.4% (inactive). With Nc1ncnc2c1ncn2C1OC(COP(=O)(O)O)C(O)C1O (stereo not given) the growth was 102% (inactive). In the case of CCOC(=O)/C(C#N)=C(\C)CCc1ccccc1, the growth is reported as 76.5% (inactive). With COc1ccc(C2C(C#N)=C(N)Oc3c2ccc2ccccc32)cc1 (stereo not given) the growth was 14.5% (inactive). With CCc1c2c(nc3ccc(OCc4ccc(B5OC(C)(C)C(C)(C)O5)cc4)cc13)-c1cc3c(c(=O)n1C2)COC(=O)[C@]3(O)CC the growth was -42% (active). With CC(C)C[C@H](NC(=O)Cn1cccc(CNC(=O)c2ccccc2)c1=O)B(O)O the growth was -19.5% (active). For NS(=O)(=O)c1ccc(Nc2nc(SCC(=O)c3ccc(Cl)cc3)nc3ccccc23)cc1, the growth was 82.4% (inactive). In the case of COc1cc(C2=N/C(=C\c3cc4ccccc4nc3Oc3ccccc3)C(=O)N2C(=N)N)cc(OC)c1OC, the growth is reported as 67.9% (inactive). With COc1ccccc1C(=O)CSc1nc(Nc2ccc(S(N)(=O)=O)cc2)c2ccccc2n1 the growth was 99.7% (inactive). For CC1(C)CC(=O)C2=C(C1)N(c1ccc(F)cc1F)C(N)=C(C#N)C2c1cc(Br)ccc1F (stereo not given), the growth was 92.9% (inactive). In the case of C=C[C@@]1(C)CC(=O)[C@@H](C(C)(C)c2cn(C)c3ccc(Br)cc23)C[C@@H]1O[Si](C)(C)C(C)(C)C, the growth is reported as 100% (inactive). In the case of CN(Cc1ccccc1)c1nc(Cl)c(C2CC(c3ccc(F)cc3)=NN2C=O)s1 (stereo not given), the growth is reported as 77.5% (inactive). In the case of COc1ccc(/C=C2\CCCC3=C2NC(C)=NC3c2ccc(OC)c(OC)c2)cc1OC (stereo not given), the growth is reported as -10.3% (active). For CC[C@@H]1NC(=O)[C@@H]2CCCCN2C(=O)[C@@H]2CCCN2C(=O)[C@@H](NC(=O)[C@H](Cc2cc(F)cc(F)c2)NC(=O)Nc2ccc(C3CC3)cc2F)[C@H](C)OC(=O)[C@@H]2C[C@@H](C)CN2C1=O, the growth was -33.6% (active). With CCN(CC)CCCNc1nccc2ccc(Cl)cc12 the growth was 97.5% (inactive). COc1ccc(-c2nc3ccccc3n3cccc23)cc1 was tested, and the growth was 112% (inactive). CCOC(=S)Sc1ccc([N+](=O)[O-])cc1[N+](=O)[O-] was tested, and the growth was 52.7% (inactive). In the case of O=C(O)[C@@H]1c2ccccc2-c2ccccc2[C@H]1C(=O)O, the growth is reported as 97.5% (inactive). COC(=O)c1c2c(c(C)[n+]([O-])c1C)C(=O)C(NCc1cccc(OC)c1)=CC2=O was tested, and the growth was -21.3% (active). COc1cc(/C=C/c2cc(/C=C/c3ccc(O)c(OC)c3)n(C(=O)Nc3ccc(C)cc3)n2)ccc1O was tested, and the growth was -29.1% (active). For CN(C)CCCN(c1nc(C(Cl)(Cl)Cl)ns1)c1nc(C(Cl)(Cl)Cl)ns1, the growth was 14.5% (inactive). In the case of c1ccc(-c2ccc(-c3ccccc3)[nH]2)cc1, the growth is reported as 70.1% (inactive). Cc1cc(C)c(S(=O)(=O)Oc2ccccc2[N+](=O)[O-])c(C)c1 was tested, and the growth was -0.215% (active). For COc1ccc(C2Nc3ccccc3-n3cccc32)cc1 (stereo not given), the growth was 108% (inactive). Cc1cccc(C)c1NC(=O)CN(CC(C)C)CC(O)COc1ccccc1 (stereo not given) was tested, and the growth was 94.5% (inactive). COc1cc(N=Nc2cc(Cc3ccc(N(C)C)cc3)c(N)cc2N(C)C)c2ncccc2c1 was tested, and the growth was -54.8% (active). For Cc1[nH]c2ccc(F)cc2c1CCNC(=O)C1CCN(C(=O)c2ccc(-c3ccccc3)cc2)CC1, the growth was 48.5% (inactive). In the case of CSc1nc(C)c([N+](=O)[O-])c(N)n1, the growth is reported as 106% (inactive). With O=c1oc2c(cnc3ccccc32)cc1-c1ccsc1 the growth was 85.5% (inactive). In the case of CCCCCCCCCCCCc1ccc(C(=O)/C=C/C(=O)O)cc1, the growth is reported as -9.53% (active). In the case of C=Cc1cc[n+](CCCCCCCCCCCC)cc1, the growth is reported as 102% (inactive). In the case of COC1CC2CCC(C)C(O)(O2)C(=O)C(=O)N2CCCCC2C(=O)OC(C(C)CC2CCC(O)C(OC)C2)CC(=O)C(C)C=C(C)C(O)C(OC)C(=O)C(C)CC(C)/C=C/C=C/C=C1C (stereo not given), the growth is reported as 23.3% (inactive).
